High-throughput results deposited in PubChem by The Scripps Research Institute Molecular Screening Center.
Compounds with a hit are over-represented: about 3.5% of the library has one in this group of screens.
GPR151 ag: activators of human GPR151; PathHunter beta-arrestin GPR151 cells, luminescence; activation, % at 11.2 µM; 650,000 compounds, 1% hits; AID 1508602; in the data active = activation above about 4.9%;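 note: 0% = median of compound wells and 100% = cells with positive control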
MITF primary: human MITF inhibition, primary screen. inhibition, % at 2.6 µM. AlphaScreen MITF homodimerization, bead proximity signal. O75030. 650,000 compounds, 0.91% hits; in the data active = inhibition above about 50%;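 note: 0% = vehicle wells with protein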
Target sequence (O75030 whole entry, looked up): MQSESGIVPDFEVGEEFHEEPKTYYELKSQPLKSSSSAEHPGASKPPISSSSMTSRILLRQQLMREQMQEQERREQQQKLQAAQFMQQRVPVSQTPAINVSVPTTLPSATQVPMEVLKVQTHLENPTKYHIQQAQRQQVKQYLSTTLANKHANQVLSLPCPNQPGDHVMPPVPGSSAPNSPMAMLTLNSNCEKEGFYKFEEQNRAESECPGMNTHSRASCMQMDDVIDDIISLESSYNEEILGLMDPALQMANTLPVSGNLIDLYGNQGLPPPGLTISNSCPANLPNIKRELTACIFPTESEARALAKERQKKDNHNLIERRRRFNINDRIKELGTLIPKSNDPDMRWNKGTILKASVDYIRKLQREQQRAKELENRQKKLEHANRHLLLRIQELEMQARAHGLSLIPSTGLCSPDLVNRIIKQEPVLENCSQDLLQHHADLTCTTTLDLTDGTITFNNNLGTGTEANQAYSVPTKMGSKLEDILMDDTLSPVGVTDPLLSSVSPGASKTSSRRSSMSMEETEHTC
TEAD-YAP inh: TEAD-YAP interaction inhibition; HEK-TIYL cells, TEAD-Gal4/YAP UAS-luciferase luminescence; inhibition, % at 9.12 µM; 640,000 compounds, 1.4% hits; AID 1259422; in the data active = inhibition above about 32%;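 note: 0% = median of test compound wells and 100% = reference inhibitor wells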
FBW7 activator: activators of human E3 ligase FBW7 | normalized activity (activation), % at 26.1 µM | 650,000 compounds, 0.13% hits | AID 1259310 | AlphaScreen FBW7–phospho-cyclin E peptide binding, activator screen; in the data active = normalized activity above about 1.9%;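 note: purified mutant Fbw7 with reduced substrate affinity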
MITF confirm: confirmation of human MITF inhibitors; AlphaScreen MITF homodimerization, biotin/His-MITF beads; inhibition, % at 2.6 µM; 4,700 compounds, 16% hits; shares compounds with MITF primary;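 active = inhibition above a cutoff derived from the DMSO control wells, cut at about 28% in these data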;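 note: 0% = MITF dimer wells with DMSO only; inhibitors lower the bead chemiluminescence by keeping MITF from dimerizing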
AS interf ctr: counter-screen: compounds optically interfering with AlphaScreen; inhibition, % at 2.6 µM; shares compounds with MITF primary; 4,700 compounds, 7.6% hits; LysRS AlphaScreen counterscreen, signal interference, triplicate; AID 1259376;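 active = inhibition above a cutoff derived from the DMSO control wells, cut at about 30% in these data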
Active calls of the source: *; x = no result shown.

SMILES	GPR151 ag	MITF primary	TEAD-YAP inh	FBW7 activator	MITF confirm	AS interf ctr
O=S(=O)(Cc1ccccc1)N1CCN(Cc2ccccc2Cl)CC1	0.9	91.7*	5.4	0.0	11.1	11.4
COc1ccccc1CNS(=O)(=O)c1ccc(F)c(C(=O)Nc2ccc(Cl)cc2)c1	1.5	0.9	6.9	-0.2	x	x
Fc1ccccc1CN1CCC(N2CCN(c3ccccc3)CC2)CC1	-0.8	53.1*	-3.8	-0.2	2.2	8.9
COc1ccc(CCNc2nc(-c3ccc(OC)cc3)ncc2C)cc1	0.4	-3.3	0.2	0.0	x	x
COc1ccc(OCC(=O)Nc2ccc3nn(-c4ccc(OC)cc4)nc3c2)cc1	-1.5	7.3	-25.6	-0.1	x	x
CCc1ccc(C(=O)NC(C(=O)NCC2CCCO2)C(C)C)cc1 (stereo not given)	0.8	67.4*	0.6	0.6	10.5	6.8
OCCOCCN1CCN(Cc2cc(Br)cs2)CC1	-0.1	71.3*	4.2	0.0	4.4	14.6
O=C(CNCc1ccccc1Cl)Nc1ccccc1N1CCOCC1	-0.2	62.0*	-2.1	-0.1	13.5	8.9
COc1cc(CN2CCN(S(=O)(=O)c3ccc(F)cc3)CC2)cc(OC)c1OC	1.7	51.5*	6.4	0.0	-1.9	6.7
COc1ccc(C(=O)N(C)CCc2ccccn2)cc1	4.1	71.4*	-3.7	0.5	3.8	1.7
COc1ccccc1OCC#CCn1ccnc1	-1.2	63.3*	0.8	-0.2	9.7	18.8
CCOC(=O)c1ccccc1NC(=O)n1ncc2cc(Cl)ccc21	-0.3	-1.7	-9.2	-0.1	x	x
COc1ccc(/C=C2\N=C(c3ccccc3Cl)OC2=O)c(OC)c1	3.5	2.4	0.9	-0.2	x	x
COC(=O)c1ccc(/C=C2/C(=O)NN(c3ccc(C)cc3)C2=O)cc1	0.2	8.0	-2.3	-0.1	x	x
O=C(CSc1nsc(SCC(=O)Nc2ccc(Cl)c(Cl)c2)n1)Nc1ccc(Cl)c(Cl)c1	0.7	58.8*	-9.8	0.4	39.0*	10.9
CCOc1ccc(Oc2cc(NC(=O)c3cc4nc(-c5ccc6c(c5)OCO6)cc(C(F)(F)F)n4n3)cc([N+](=O)[O-])c2)cc1	-0.1	8.0	5.7	0.0	x	x
CCc1ccc(OCC(=O)Nc2cc(C)ccn2)cc1	0.6	51.5*	4.9	-0.2	-12.7	-7.8
CCN1C(=O)CC(C(=O)OC)C12CCN(Cc1ccc3c(c1)Cc1ccccc1-3)CC2 (stereo not given)	0.5	12.1	5.4	-0.1	x	x
COc1cccc(OC)c1C(=O)N1CCN(Cc2ccccc2C(F)(F)F)CC1	0.3	52.0*	-3.0	-0.1	-16.9	8.2
O=C(CNC1CCCC1)Nc1ccc(CN2CCCCC2)cc1	0.7	64.7*	-6.2	0.0	3.1	16.0
CCN1CCN(CCCOc2ccc([N+](=O)[O-])cc2)CC1	0.2	66.2*	12.8	-0.2	7.5	16.4
COC(=O)c1nnn(-c2nonc2N)c1CN1CCN(C)CC1	2.2	-3.0	7.4	0.5	x	x
O=C(CC1OC(=O)C(Br)=C1Br)CC1OC(=O)C(Br)=C1Br (stereo not given)	-0.5	73.5*	1.2	-0.8	14.2	2.4
CC1CCCC(N2CCN(C(=O)c3cccs3)CC2)C1 (stereo not given)	-0.1	53.5*	3.2	0.5	-5.7	-1.6
CCOc1ccc(-n2c(=O)c3sccc3n(CC(=O)N(CC)CC)c2=O)cc1	-0.5	0.7	1.8	-0.1	x	x
SMILES	GPR151 ag	MITF primary	TEAD-YAP inh	FBW7 activator	MITF confirm	AS interf ctr
O=C(N/N=C/c1cccc2cccnc12)c1cccc([N+](=O)[O-])c1	-2.7	53.0*	4.8	-0.1	55.8*	100.3*
CCCCC[C@H](O)/C=C/[C@@H]1[C@H](C/C=C\CC(=O)O)[C@@H](O)C[C@H]1O	-1.0	5.7	x	x	x	x
COC(=O)Cc1cc(=O)n(-c2nc3ccccc3[nH]2)[nH]1	3.7	94.3*	-8.1	-1.4	72.2*	98.6*
c1ccc(Oc2cccc(OCCOCCn3cncn3)c2)cc1	-2.0	72.3*	-10.3	-0.2	-4.9	-9.4
COc1cccc(CN2CCC(N3CCN(c4ccccc4OC)CC3)CC2)c1	-2.7	56.5*	2.7	0.0	-3.6	-3.1
CCN1CCN(CCOc2c(OC)cccc2OC)CC1	0.9	82.0*	1.1	0.0	7.4	15.7
COc1ccc(NC(=O)CSC2CC(=O)N(c3cccc(Cl)c3)C2=O)cc1 (stereo not given)	0.6	15.6	6.7	0.2	x	x
Cc1cc2c(cc1C)C(c1cccc([N+](=O)[O-])c1)CC(=O)N2 (stereo not given)	-0.2	-4.7	18.3	-0.1	x	x
CCN(CC)S(=O)(=O)c1ccc(OC)c(NS(=O)(=O)c2ccccc2[N+](=O)[O-])c1	1.5	-16.5	-11.2	-0.1	x	x
COc1ccccc1N1CCN(C2CCN(C3CCCCC3)CC2)CC1	-0.8	69.2*	-2.0	-0.1	-8.4	-1.5
Cc1ccc(C)c(OCCCN2CCOCC2)c1	0.6	9.6	1.9	-0.1	x	x
Oc1c(C(Nc2ccccn2)c2ccccc2F)ccc2cccnc12 (stereo not given)	-0.7	15.5	83.8*	-1.1	x	x
COc1ccc(C[C@@H]2NC(=O)[C@H]3CN(C(=O)Oc4ccc(F)cc4)CCN3C2=O)cc1	-0.2	-10.1	10.3	0.2	x	x
O=[N+]([O-])c1c(Cl)ccc2nsnc12	1.0	-0.4	-0.8	0.1	x	x
O=C(/C=C/c1ccc2c(c1)OCO2)Nc1ccc2ccccc2c1	-0.2	-1.1	-64.0	-0.2	x	x
O=C1CCC(CCNCc2cccnc2)N1CCc1ccccc1F (stereo not given)	1.5	-5.3	0.4	0.0	x	x
CC1CCC(N2CCN(Cc3ccccc3[N+](=O)[O-])CC2)CC1 (stereo not given)	0.7	69.3*	-3.1	-0.2	1.2	3.9
Cc1ccsc1/C=N/Nc1nc(=O)[nH]nc1C	-5.7	60.0*	24.6	0.0	34.0*	100.3*
CCOC(=O)C1CCN(C(=O)c2cc3nc(-c4ccc(OC)cc4)cc(C(F)(F)F)n3n2)CC1	-0.7	61.2*	-3.5	-0.3	-4.1	-7.8
C=CCNC(=O)Cn1nnc(-c2ccc(-c3ccc(OC)cc3)cc2)n1	0.4	-0.6	-40.5	-0.2	x	x
O=C(COc1ccc(Br)cc1)Nc1ccc2oc(=O)ccc2c1	0.7	3.6	5.7	-0.2	x	x
c1ccc(Cc2nc3cnccn3c2NCc2ccc3c(c2)OCO3)cc1	0.1	67.7*	3.3	0.2	7.0	10.1
CCOC(=O)CC(=O)CSc1nn2c(=O)c(C)nnc2s1	0.6	53.2*	-0.2	-0.2	17.7	36.7*
COc1cc(C(=O)NCC(=O)O)ccc1OC(F)F	-0.9	-9.3	9.6	-0.1	x	x
CCc1ccc(CN2CCN(Cc3cc(OC)ccc3OC)CC2)cc1	-1.5	65.5*	1.8	0.4	10.9	16.8
SMILES	GPR151 ag	MITF primary	TEAD-YAP inh	FBW7 activator	MITF confirm	AS interf ctr
CCCCOc1ccc(C(=O)Nc2nc(-c3ccc(OC)c(C)c3)cs2)cc1	-0.3	64.1*	-3.7	0.0	-1.4	13.1
N#Cc1ccc(NS(=O)(=O)c2ccccc2C#N)cc1	0.1	0.6	1.6	-0.1	x	x
CCOC(=O)C1=C(C)NC2=C(C(=O)C(C(=O)OCC)C(c3ccc(OC)cc3)C2)C1c1cc(OC)ccc1OC (stereo not given)	0.4	115.9*	0.0	-0.2	-10.1	-6.9
CCN(CC)S(=O)(=O)c1ccc2oc(SCC(=O)c3cccs3)nc2c1	1.7	-6.6	0.8	0.0	x	x
CC(C)NC(=O)C1CCN(Cc2ccc(Cl)c(Cl)c2)CC1	-0.1	51.0*	-2.0	0.8	-13.8	1.1
COc1ccc([N+](=O)[O-])cc1Nc1cnn(C23CC4CC(CC(C4)C2)C3)c(=O)c1Cl	-0.6	50.8*	-6.0	0.6	4.8	12.7
